In the library only some 15% were active in any assay of this set; here they are far more common.
ELG1 DNA repair: inhibitors of ELG1-dependent DNA repair in HEK293T cells; HEK293T ELG1-luciferase reporter, luminescence, 16 h; DNA damage induced by 5-fluorouridine; Potency, µM (highest dose often 46.1 µM), for inactives: at the top dose activity change, negative = inhibition, usual class: inhibitors; 2.3% of 330,000 active; further: nearly all actives have a fitted effect of over 55% in size
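Reporter activity after DNA damage by 5-fluorouridine is monitored. Compound-treated cells incubate 16 hr at 37 °C, then ONE-Glo is added for 30 min before luminescence reading.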
DT40 TDP1 CPT: DT40-hTDP1 cell growth loss with CPT. AID 686979. Potency, µM (series often up to 46.2 µM), for inactives: at the highest dose activity change, negative = growth inhibition, usual class: inhibitors. 12% of 420,000 active. chicken DT40 Tdp1-/-;hTDP1 cells + 20 nM CPT, ATP luminescence, 48 h; further: nearly all actives have a fitted effect of over 55% in size
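Chicken DT40 Tdp1-/- cells stably complemented with human TDP1 were seeded at 400 cells/well in medium containing 20 nM camptothecin, exposed to pin-transferred compounds, and grown at 37 °C for at least 48 hr. Viability was read as ATP luminescence.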
12-LOX inh: ALOX12 (human) lipoxygenase inhibition; purified 12hLO, xylenol orange hydroperoxide absorbance; Potency, µM (titrated, usually from 108 µM), for the others: at the top dose activity change, negative = inhibition, most hits filed as inhibitors; 1.1% of 580,000 active; AID 1671190
Target sequence (P18054 whole entry, looked up): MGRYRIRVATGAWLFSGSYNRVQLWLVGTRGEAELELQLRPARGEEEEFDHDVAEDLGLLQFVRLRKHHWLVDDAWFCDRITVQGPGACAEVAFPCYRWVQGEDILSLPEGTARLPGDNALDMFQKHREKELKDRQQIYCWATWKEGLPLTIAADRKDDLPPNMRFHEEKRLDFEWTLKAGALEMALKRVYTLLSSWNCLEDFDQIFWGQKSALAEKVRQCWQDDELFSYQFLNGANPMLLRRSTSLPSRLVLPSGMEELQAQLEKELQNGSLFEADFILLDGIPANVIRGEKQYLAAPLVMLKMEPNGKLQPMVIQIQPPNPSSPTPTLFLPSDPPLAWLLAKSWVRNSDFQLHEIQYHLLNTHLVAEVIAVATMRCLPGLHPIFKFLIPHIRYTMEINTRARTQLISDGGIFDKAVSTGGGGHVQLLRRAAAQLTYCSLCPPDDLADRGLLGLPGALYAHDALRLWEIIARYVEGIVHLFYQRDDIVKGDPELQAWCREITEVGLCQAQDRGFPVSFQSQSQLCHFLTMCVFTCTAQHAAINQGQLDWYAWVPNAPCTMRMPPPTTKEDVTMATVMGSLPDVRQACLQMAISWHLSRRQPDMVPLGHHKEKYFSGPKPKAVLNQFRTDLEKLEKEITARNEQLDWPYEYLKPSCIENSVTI
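Purified human 12hLO at 150 nM in 25 mM Hepes, 0.01% Triton X-100, pH 7.0, preincubated 15 min at room temperature with compound. Reaction started with 40 uM arachidonic acid, 30 min at room temperature. Hydroperoxide measured by Fe-xylenol orange, 573/405 nm absorbance ratio.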
VP16 counter: counter-screen for ROR gamma inhibitors: Gal4-VP16 reporter. Drosophila S2 Gal4-VP16 UAS-luciferase, luminescence, 20 h. Potency, µM (highest dose often 53.6 µM), without a hit: at the highest dose activity, negative = inhibition, hits mostly inhibitors. 3.5% of 310,000 active. AID 2546;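 further: Gal4-VP16 expression switched on by copper sulfate through the metallothionein promoter; nearly all actives have a fitted effect of over 50% in size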
TDP1 cell noCPT: qHTS for Inhibitors of human tyrosyl-DNA phosphodiesterase 1 (TDP1): qHTS in cells in absence of CPT; Potency, µM (doses to about 46.2 µM), without a hit: at the highest dose activity change, negative = growth inhibition, hits mostly inhibitors; 15% of 420,000 active; DT40 Tdp1-/- hTDP1 cells, no CPT, ATP luminescence, 48 h; further: nearly all actives have a fitted effect of over 55% in size
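Compound effects on proliferation are scored in DT40 Tdp1-/-;hTDP1 cells in the absence of CPT. ATP levels (CellTiter-Glo luminescence) are recorded after a ≥48 hr, 37 °C incubation.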
RORgamma inh: ROR gamma (mouse) transcription inhibition. Drosophila S2 Gal4-RORgamma UAS-luciferase reporter, 20 h. P51450. Potency, µM (series often up to 53.6 µM), inactives show at the highest dose activity change, negative = inhibition, hits mostly inhibitors. AID 2551. 5.4% of 310,000 active; further: nearly all actives have a fitted effect of over 60% in size
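Luminescence from a UAS-regulated Photinus luciferase reporter in stably transfected Drosophila Schneider cells is measured; decreased signal marks ROR gamma inhibition. Fusion expression is induced by 700 uM copper sulfate for 20 hr.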
Numbers without * were called inactive; ? = inconclusive; . = no result shown; [ ] = another dose, or the depositor's remark. The call rests on the fitted dose curve; in most records, active means well fitted curve in the direction sought with a large enough effect; inconclusive means small, poorly fitted or top-dose-only effect, or another doubt; inactive means no such curve, though single readings can be large; an effect the other way counts as inactive or inconclusive. On the % scale 0 is the no-effect control and ±100 the full control effect; potency means the concentration at half of the fitted maximal effect.

SMILES	ELG1 DNA repair	DT40 TDP1 CPT	12-LOX inh	VP16 counter	TDP1 cell noCPT	RORgamma inh
NC(=O)C1CCCN1C(=O)c1nn(-c2ccccc2)c(=O)c2ccccc12 (configuration not stated)	.	.	22%	.	.	.
CCn1cc(CNc2ncc(C(C)(C)C(=O)O)c(N3CCOCC3)n2)cn1	.	.	10%	.	.	.
COc1cc(OC)c(OC)cc1CN1C[C@@H]2C(=O)N(C)C(=O)[C@@H]2C1	.	.	21%	.	.	.
Cc1ccc(-c2cc(-c3ccc(C)cc3C)[nH]n2)c(C)c1	.	.	26%	.	.	.
CCOC(=O)c1c(NC(=O)C(NCCN(C)C)c2ccccc2)sc2c1CCCC2 (configuration not stated)	-2%	0.65µM*	?	11µM*	2.1µM*	3.5µM*
Cc1c(C(=O)NCCC2=CCCCC2)oc2ccc(S(=O)(=O)N3CCOCC3)cc12	16µM*	?	43%	-5%	21µM*	32%
O=C(CCc1ncc(-c2ccc(Cl)cc2Cl)o1)NCc1ccccc1	.	.	-12%	.	.	.
c1ccc(-n2nnnc2Oc2cccc3cccnc23)cc1	5%	-15%	18%	4.5µM*	-6%	7.1µM*
O=C1N[C@@H](Cc2c[nH]c3ccccc23)COC(=O)[C@H](Cc2ccc(F)cc2)C/C=C\C[C@H]1CC(=O)N(CCO)Cc1ccccc1	?	13µM*	?	.	16µM*	.
CC1CCCCN1CCNC(=O)c1nn(C)c2c1COc1ccccc1-2 (configuration not stated)	.	.	-3%	.	.	.
CC1(C(=O)NCc2ccccc2)Cc2c(-c3ccc(C(N)=O)cc3)ccnc2O1 (configuration not stated)	.	1.6µM*	-3%	.	2.1µM*	.
Cc1ccc([N+](=O)[O-])cc1NC(=S)NC(=O)c1c(Cl)cnn1C	0%	-3%	16%	.	9%	.
COc1ccc(C[C@H](NC(=O)[C@@H]2C[C@H](NC(=O)CC(C)(C)C)CN2C(=O)CC(C)(C)C)C(N)=O)cc1	.	.	29%	.	.	.
CCNC(=O)N1CCCC1c1noc(CCC(=O)NC(C)C)n1 (configuration not stated)	.	.	-14%	.	.	.
N=C(N)c1ccc(OCc2ccncc2)cc1	.	.	8.9µM*	.	.	.
CNC(=O)c1[nH]cnc1C(=O)N[C@@H](Cc1ccccc1)C(=O)OC(C)(C)C	0%	?	0%	?	-26%	7.9µM*
CC1(C)CC(=O)C=C(NC2=CC3OC(c4ccccc4)OCC3OC2=O)C1 (configuration not stated)	13µM*	5.8µM*	-2%	11µM*	6.5µM*	?
CC(C)(C)c1ccc(C(=O)O)s1	.	.	3%	.	.	.
CCN(C(=O)c1cnc(NC(C)C)cc1C(F)(F)F)c1ccc(Cl)cc1Cl	?	8.2µM*	6%	11%	16µM*	-1%
COc1ccc(C2=NN(C(=O)c3cccs3)C(c3ccc4nccnc4c3)C2)cc1 (configuration not stated)	.	.	5%	.	.	.
O=C(c1ccccc1)c1ccc(OCC(O)CN2CCN(Cc3ccccc3)CC2)cc1 (configuration not stated)	-25%	21µM*	-1%	-5%	23µM*	31%
Cc1ccc(N2CCN(C(CCc3ccccc3)C(=O)Nc3c(C)cccc3C)CC2)cc1 (configuration not stated)	.	?	-12%	.	15µM*	.
COc1ccccc1C1C=C(c2ccc(F)cc2)Nc2nc(-c3ccc(Cl)cc3)nn21 (configuration not stated)	.	21µM*	0%	.	16µM*	.
C=C1CC[C@@H]2[C@](C)(CO)[C@H](O)CC[C@@]2(C)[C@@H]1C/C=C1/C(=O)OCC1O (some centres not stated)	.	15µM*	-8%	.	8.2µM*	.
OC(c1ccccn1)c1c[nH]c2ccccc12 (configuration not stated)	-5%	-10%	?	-4%	-21%	-15%
Cn1cccc1CN1CCC(N2C(=O)C(OCC3CC3)C23CCCCC3)CC1 (configuration not stated)	.	.	69%	.	.	.
COc1cc(C(=O)Nc2sc3c(c2C#N)CCN(C(C)=O)C3)cc(OC)c1OC	-13%	?	-6%	-2%	?	27%
CC(=O)c1cccc(NS(=O)(=O)c2ccc(NC(=O)N3CCCCC3)cc2)c1	11%	5.2µM*	5%	10µM*	9.2µM*	40%
